Results taken from PubChem BioAssay (EPA / NIEHS).
Results filed as inconclusive are left out. Some structures have more than one record in an assay (separate samples or runs), and their calls can disagree. Active and inactive are the calls of the source. How the source made its calls, unless noted: active means hit-call score of the fitted dose curve at least 0.9, where 1 is the maximum; inconclusive means response in the unintended direction; inactive means score below 0.9.

Legend:
[1] = molecular target: human Peroxisome Proliferator-activated Receptor alpha (PPARa), PPARA (gene 5465) (UniProt Q07869); test: ATG_PPARa_TRANS: Attagene TRANS-FACTORIAL HepG2 Assay for human Peroxisome Proliferator-activated Receptor alpha (PPARa) (AID 2283001)
Sequence of human Peroxisome Proliferator-activated Receptor alpha (PPARa), PPARA (gene 5465) (Q07869 whole entry, looked up, the tested form may be a part): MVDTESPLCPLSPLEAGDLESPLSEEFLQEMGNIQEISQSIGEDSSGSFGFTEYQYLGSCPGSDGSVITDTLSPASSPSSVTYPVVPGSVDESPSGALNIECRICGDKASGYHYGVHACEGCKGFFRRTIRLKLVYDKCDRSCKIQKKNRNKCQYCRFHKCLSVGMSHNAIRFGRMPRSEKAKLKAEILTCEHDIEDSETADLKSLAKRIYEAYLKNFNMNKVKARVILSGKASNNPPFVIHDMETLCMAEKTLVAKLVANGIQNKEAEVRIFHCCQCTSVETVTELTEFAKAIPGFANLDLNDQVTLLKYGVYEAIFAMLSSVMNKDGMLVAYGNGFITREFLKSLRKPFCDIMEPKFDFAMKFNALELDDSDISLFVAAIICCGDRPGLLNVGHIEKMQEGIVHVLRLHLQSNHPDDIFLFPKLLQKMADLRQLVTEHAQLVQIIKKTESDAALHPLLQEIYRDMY
How it was run: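 HepG2 cells transiently transfected with multiplexed GAL4-UAS reporters driven by exogenous chimeric NR-Gal4 proteins; reporter mRNA measured after 24 h dosing. Read-out by RT-PCR, 6-FAM labelling, HpaI digestion and capillary electrophoresis; gain of signal versus DMSO.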

[2] = read-out: Intercellular Adhesion Molecule 1 (ICAM1), ICAM1 (gene 3383); test: BSK_3C_ICAM1: BioMAP Diversity Plus: 3C Assay for Intercellular Adhesion Molecule 1 (ICAM1) Biomarker Activity (AID 2283003; active means hit-call score of the fitted dose curve at least 0.9, where 1 is the maximum; inactive means score below 0.9); conditions: primary human endothelial cells (HUVEC); actives raise or lower the signal
How it was run: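 HUVEC primary cells stimulated under 3C conditions; ICAM1 measured by ELISA 24 h after compound dosing. Curves fitted bidirectionally against the DMSO baseline. Overt cytotoxicity checked by SRB staining of parallel cultures.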

[3] = molecular target: human Retinoic Acid Receptor beta (RARb), RARB (gene 5915) (UniProt P10826); test: ATG_RARb_TRANS: Attagene TRANS-FACTORIAL HepG2 Assay for human Retinoic Acid Receptor beta (AID 2283004)
Sequence of human Retinoic Acid Receptor beta (RARb), RARB (gene 5915) (P10826 whole entry, looked up): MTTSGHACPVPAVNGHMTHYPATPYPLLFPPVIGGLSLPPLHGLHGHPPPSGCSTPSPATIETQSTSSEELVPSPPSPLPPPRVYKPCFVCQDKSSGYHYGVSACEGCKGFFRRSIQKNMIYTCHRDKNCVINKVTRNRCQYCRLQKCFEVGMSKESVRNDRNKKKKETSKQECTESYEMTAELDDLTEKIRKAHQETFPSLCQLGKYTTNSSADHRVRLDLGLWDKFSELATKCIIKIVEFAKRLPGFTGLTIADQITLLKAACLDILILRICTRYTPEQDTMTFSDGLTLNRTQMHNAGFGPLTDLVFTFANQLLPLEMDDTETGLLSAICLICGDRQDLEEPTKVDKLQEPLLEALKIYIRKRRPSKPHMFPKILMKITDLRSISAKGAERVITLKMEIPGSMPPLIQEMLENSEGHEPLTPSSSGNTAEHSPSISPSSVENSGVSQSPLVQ
How it was run: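 Transient transfection of HepG2 with multiple reporter units → chemical dosing, 24 h → total RNA isolation → RT with oligo(dT) → reporter-specific PCR, 6-FAM primer extension, HpaI digest → capillary electrophoresis. Positive direction vs DMSO control.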

[4] = molecular target: Peroxisome proliferator-activated receptor gamma (Homo sapiens) (UniProt P37231); test: ATG_PPARg_TRANS: Attagene TRANS-FACTORIAL HepG2 Assay for human Peroxisome Proliferator-activated Receptor-gamma (PPARg) (AID 2283007)
Sequence of Peroxisome proliferator-activated receptor gamma (Homo sapiens) (P37231 whole entry, looked up, the tested form may be a part): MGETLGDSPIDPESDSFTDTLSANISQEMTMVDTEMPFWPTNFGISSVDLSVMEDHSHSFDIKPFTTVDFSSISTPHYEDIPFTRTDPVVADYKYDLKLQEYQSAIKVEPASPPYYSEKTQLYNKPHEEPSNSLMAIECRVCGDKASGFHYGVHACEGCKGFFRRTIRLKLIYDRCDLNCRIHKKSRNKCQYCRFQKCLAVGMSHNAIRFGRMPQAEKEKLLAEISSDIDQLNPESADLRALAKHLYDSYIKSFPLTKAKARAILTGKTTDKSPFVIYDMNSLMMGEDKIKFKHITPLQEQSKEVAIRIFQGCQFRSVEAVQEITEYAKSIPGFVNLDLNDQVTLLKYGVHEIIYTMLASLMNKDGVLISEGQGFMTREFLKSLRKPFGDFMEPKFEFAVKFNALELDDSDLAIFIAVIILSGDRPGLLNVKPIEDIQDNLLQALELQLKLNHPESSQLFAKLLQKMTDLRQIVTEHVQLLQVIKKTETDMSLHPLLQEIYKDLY
How it was run: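 Gain-of-signal endpoint relative to DMSO, derived from reporter mRNA levels quantified by RT-PCR and capillary electrophoresis. Cells were HepG2 transiently expressing a chimeric NR-Gal4 construct with GAL4-UAS reporters, exposed to chemicals for 24 h.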

[5] = molecular target: human Thyroid Receptor alpha (THRa1), THRA (gene 7067) (UniProt P10827); test: ATG_THRa1_TRANS: Attagene TRANS-FACTORIAL HepG2 Assay for human Thyroid Receptor alpha (THRa1) (AID 2283014)
Sequence of human Thyroid Receptor alpha (THRa1), THRA (gene 7067) (P10827 whole entry, looked up, the tested form may be a part): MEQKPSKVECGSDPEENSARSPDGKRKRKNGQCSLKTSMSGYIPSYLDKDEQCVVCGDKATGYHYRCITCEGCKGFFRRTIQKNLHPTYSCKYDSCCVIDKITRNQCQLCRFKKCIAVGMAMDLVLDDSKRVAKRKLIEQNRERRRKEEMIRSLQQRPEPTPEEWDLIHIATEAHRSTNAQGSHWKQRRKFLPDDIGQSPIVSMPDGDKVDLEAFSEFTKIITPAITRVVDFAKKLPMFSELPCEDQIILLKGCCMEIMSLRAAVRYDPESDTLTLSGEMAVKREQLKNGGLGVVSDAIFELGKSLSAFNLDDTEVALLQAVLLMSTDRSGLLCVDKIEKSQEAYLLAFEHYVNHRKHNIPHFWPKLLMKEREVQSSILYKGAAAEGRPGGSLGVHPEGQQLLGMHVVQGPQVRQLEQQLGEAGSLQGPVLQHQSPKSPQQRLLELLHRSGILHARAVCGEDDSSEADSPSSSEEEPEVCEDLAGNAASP
How it was run: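 Reporter transcript induction, read by capillary electrophoresis of 6-FAM-labelled RT-PCR products, reflects activity of a transfected THRa1-Gal4 fusion in HepG2 liver cells. Cells were dosed for 24 h; activity was fitted in the positive direction against DMSO.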

[6] = read-out: E-selectin (Homo sapiens) (UniProt P16581); test: BSK_3C_Eselectin: BioMAP Diversity Plus: 3C Assay for Eselectin Biomarker Activity (AID 2283015; active means hit-call score of the fitted dose curve at least 0.9, where 1 is the maximum; inactive means score below 0.9;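 further: cell surface E-selectin protein quantified by ELISA 24 h after dosing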); conditions: primary human endothelial cells (HUVEC); actives raise or lower the signal
How it was run: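 ELISA read-out of E-selectin on endothelial monolayers after 24 h chemical treatment. Human umbilical vein primary cells served as the system, with DMSO defining baseline activity for bidirectional fitting.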

[7] = read-out: Interleukin-1 alpha (IL1a), IL1A (gene 3552); test: BSK_BE3C_IL1a: BioMAP Diversity Plus: BE3C Assay for Interleukin-1 alpha (IL1a) Biomarker Activity (AID 2283016; active means hit-call score of the fitted dose curve at least 0.9, where 1 is the maximum; inactive means score below 0.9); conditions: primary human bronchial epithelial cells; actives raise or lower the signal
How it was run: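 Human primary bronchial epithelial cells, 24 h chemical exposure; IL-1a quantified by ELISA, fitted bidirectionally against DMSO. Cytotoxicity assessed in parallel by SRB total-protein staining at the time of measurement.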

[8] = read-out: Monocyte Chemoattractant Protein-1 (MCP1), CCL2 (gene 6347); test: BSK_3C_MCP1: BioMAP Diversity Plus: 3C Assay for Monocyte Chemoattractant Protein-1 (MCP1) Biomarker Activity (AID 2283017; active means hit-call score of the fitted dose curve at least 0.9, where 1 is the maximum; inactive means score below 0.9); conditions: primary human endothelial cells (HUVEC); actives raise or lower the signal
How it was run: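 ELISA read-out of MCP-1 from human umbilical vein endothelial cell cultures harvested 24 h post-dosing. Gain or loss of signal was fitted relative to DMSO.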

[9] = read-out: Monocyte Chemoattractant Protein-1 (MCP1), CCL2 (gene 6347); test: BSK_4H_MCP1: BioMAP Diversity Plus: 4H Assay for Monocyte Chemoattractant Protein-1 (MCP1) Biomarker Activity (AID 2283018; active means hit-call score of the fitted dose curve at least 0.9, where 1 is the maximum; inactive means score below 0.9); conditions: primary human endothelial cells (HUVEC); actives raise or lower the signal
How it was run: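 Human umbilical vein endothelial cells (4H system) exposed to chemicals for 24 h in 96-well format. MCP-1 measured by ELISA; bidirectional fitting against DMSO, with SRB total-protein staining in parallel cultures for cytotoxicity.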

[10] = read-out: Human Leukocyte Antigen - DR isotype (HLADR), HLA-DRA (gene 3122); test: BSK_3C_HLADR: BioMAP Diversity Plus: 3C Assay for Human Leukocyte Antigen - DR isotype (HLADR) Biomarker Activity (AID 2283019; active means hit-call score of the fitted dose curve at least 0.9, where 1 is the maximum; inactive means score below 0.9;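 further: ELISA of cell-surface HLA-DR on HUVEC 24 h after dosing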); conditions: primary human endothelial cells (HUVEC); actives raise or lower the signal
How it was run: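 ELISA readout of surface HLA-DR on human umbilical vein endothelium, taken 24 h after chemical treatment. Gain- and loss-of-signal were both fitted relative to DMSO.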

[11] = read-out: Interleukin-8 (IL8), CXCL8 (gene 3576); test: BSK_3C_IL8: BioMAP Diversity Plus: 3C Assay for Interleukin-8 (IL8) Biomarker Activity (AID 2283020; active means hit-call score of the fitted dose curve at least 0.9, where 1 is the maximum; inactive means score below 0.9); conditions: primary human endothelial cells (HUVEC); actives raise or lower the signal
How it was run: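 Primary human umbilical vein endothelial cells were dosed for 24 h. IL-8 was quantified by ELISA and fitted bidirectionally against DMSO. Cytotoxicity was assessed in parallel cultures by SRB staining at 560 nm.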

[12] = molecular target: Retinoic acid receptor alpha (Homo sapiens) (UniProt P10276); test: ATG_RARa_TRANS: Attagene TRANS-FACTORIAL HepG2 Assay for human Retinoic Acid Receptor alpha (RARa) (AID 2283005)
Sequence of Retinoic acid receptor alpha (Homo sapiens) (P10276 whole entry, looked up, the tested form may be a part): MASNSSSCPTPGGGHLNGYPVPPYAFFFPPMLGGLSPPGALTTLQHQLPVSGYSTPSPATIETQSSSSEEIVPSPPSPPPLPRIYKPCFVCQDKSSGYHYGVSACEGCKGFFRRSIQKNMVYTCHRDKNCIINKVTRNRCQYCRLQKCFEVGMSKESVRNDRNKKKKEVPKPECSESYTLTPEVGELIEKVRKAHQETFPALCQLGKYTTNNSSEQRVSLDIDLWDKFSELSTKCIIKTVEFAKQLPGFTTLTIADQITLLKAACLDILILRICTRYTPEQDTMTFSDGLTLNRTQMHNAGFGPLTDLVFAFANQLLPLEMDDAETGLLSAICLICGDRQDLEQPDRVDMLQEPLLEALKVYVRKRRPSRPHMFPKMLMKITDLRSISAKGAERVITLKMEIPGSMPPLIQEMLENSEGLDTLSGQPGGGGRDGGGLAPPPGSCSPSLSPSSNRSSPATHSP
How it was run: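 HepG2 transiently transfected with multiplex GAL4-UAS reporter units including a human RARa–GAL4 chimera; 24 h compound exposure. Reporter mRNA quantified by RT-PCR, 6-FAM labeling and capillary electrophoresis; gain of signal versus DMSO.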

[13] = molecular target: human RAR-related Orphan Receptor gamma (RORg), RORC (gene 6097) (UniProt P51449); test: ATG_RORg_TRANS: Attagene TRANS-FACTORIAL HepG2 Assay for human RAR-related Orphan Receptor gamma (RORg) (AID 2283011)
How it was run: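 First, HepG2 liver cells were transfected with GAL4-UAS-driven reporter constructs and the RORg-Gal4 fusion. Next, they were treated with chemical for 24 h. Finally, reporter mRNA was quantified by RT-PCR and capillary electrophoresis, with upward activity fitted against DMSO.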

[14] = molecular target: Nuclear receptor subfamily 1 group I member 2 (Homo sapiens) (UniProt O75469); test: ATG_PXR_TRANS: Attagene TRANS-FACTORIAL HepG2 Assay for human Pregnane X Receptor (PXR) (AID 2283008)
Sequence of Nuclear receptor subfamily 1 group I member 2 (Homo sapiens) (O75469 whole entry, looked up, the tested form may be a part): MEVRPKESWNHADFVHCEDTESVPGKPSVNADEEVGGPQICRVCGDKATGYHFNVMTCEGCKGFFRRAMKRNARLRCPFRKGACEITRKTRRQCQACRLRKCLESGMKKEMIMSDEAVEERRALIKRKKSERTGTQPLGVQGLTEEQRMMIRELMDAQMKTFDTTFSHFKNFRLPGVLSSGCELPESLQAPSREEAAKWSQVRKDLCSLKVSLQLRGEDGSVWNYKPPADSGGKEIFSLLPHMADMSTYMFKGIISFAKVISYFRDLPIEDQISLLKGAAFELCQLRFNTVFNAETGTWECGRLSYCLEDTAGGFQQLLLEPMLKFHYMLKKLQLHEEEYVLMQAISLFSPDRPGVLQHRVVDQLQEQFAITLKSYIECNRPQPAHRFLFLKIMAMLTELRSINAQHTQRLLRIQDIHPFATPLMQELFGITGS
How it was run: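 HepG2 cells transiently transfected with GAL4-UAS reporter units and PXR-Gal4 chimera, exposed 24 h. Reporter mRNA quantified by RT-PCR, fluorescent labelling, HpaI digestion and capillary electrophoresis; gain of signal vs DMSO.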

[15] = molecular target: Retinoic acid receptor RXR-alpha (Homo sapiens) (UniProt P19793); test: ATG_RXRa_TRANS: Attagene TRANS-FACTORIAL HepG2 Assay for human Retinoid X Receptor alpha (RXRa) (AID 2283012)
Sequence of Retinoic acid receptor RXR-alpha (Homo sapiens) (P19793 whole entry, looked up, the tested form may be a part): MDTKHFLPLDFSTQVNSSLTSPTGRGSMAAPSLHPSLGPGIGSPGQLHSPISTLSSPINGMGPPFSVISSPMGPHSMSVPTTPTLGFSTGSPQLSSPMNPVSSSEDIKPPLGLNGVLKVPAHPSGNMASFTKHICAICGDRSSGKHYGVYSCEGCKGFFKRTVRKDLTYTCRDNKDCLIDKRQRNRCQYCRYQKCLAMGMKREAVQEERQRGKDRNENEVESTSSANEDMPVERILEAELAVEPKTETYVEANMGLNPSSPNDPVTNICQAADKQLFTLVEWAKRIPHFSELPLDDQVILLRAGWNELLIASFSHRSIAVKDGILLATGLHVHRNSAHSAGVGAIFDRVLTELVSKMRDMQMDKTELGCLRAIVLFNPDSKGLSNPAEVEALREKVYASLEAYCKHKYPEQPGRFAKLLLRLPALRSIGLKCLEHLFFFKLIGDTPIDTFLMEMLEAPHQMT
How it was run: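 HepG2 cells transiently transfected with GAL4-UAS reporter units and chimeric RXRa-Gal4 protein, treated 24 h. Reporter mRNA measured by RT-PCR, fluorescent labelling, HpaI digestion and capillary electrophoresis. Induction fitted against DMSO.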

[16] = molecular target: human Retinoic Acid Receptor gamma (RARg), RARG (gene 5916) (UniProt P13631); test: ATG_RARg_TRANS: Attagene TRANS-FACTORIAL HepG2 Assay for human Retinoic Acid Receptor gamma (RARg) (AID 2283009)
Sequence of human Retinoic Acid Receptor gamma (RARg), RARG (gene 5916) (P13631 whole entry, looked up, the tested form may be a part): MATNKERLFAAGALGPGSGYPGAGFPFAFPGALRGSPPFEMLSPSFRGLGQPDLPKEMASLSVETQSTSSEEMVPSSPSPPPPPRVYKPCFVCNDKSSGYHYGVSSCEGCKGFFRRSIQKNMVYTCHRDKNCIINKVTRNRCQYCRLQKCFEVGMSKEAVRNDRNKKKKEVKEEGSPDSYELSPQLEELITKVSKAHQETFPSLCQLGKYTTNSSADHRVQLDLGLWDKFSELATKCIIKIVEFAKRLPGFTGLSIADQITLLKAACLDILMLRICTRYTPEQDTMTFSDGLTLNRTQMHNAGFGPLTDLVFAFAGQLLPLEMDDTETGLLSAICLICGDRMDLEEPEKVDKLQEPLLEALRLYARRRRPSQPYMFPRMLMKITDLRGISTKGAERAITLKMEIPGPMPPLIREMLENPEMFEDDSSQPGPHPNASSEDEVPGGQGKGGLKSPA
How it was run: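 HepG2 transiently transfected with GAL4-UAS reporter units and chimeric NR-Gal4 constructs; 24 h compound exposure. Reporter mRNA quantified by RT-PCR, FAM labeling, HpaI digestion and capillary electrophoresis; gain-of-signal versus DMSO.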

[17] = molecular target: human RAR-related Orphan Receptor beta (RORb), RORB (gene 6096) (UniProt Q92753); test: ATG_RORb_TRANS: Attagene TRANS-FACTORIAL HepG2 Assay for human RAR-related Orphan Receptor beta (RORb) (AID 2283010)
Sequence of human RAR-related Orphan Receptor beta (RORb), RORB (gene 6096) (Q92753 whole entry, looked up, the tested form may be a part): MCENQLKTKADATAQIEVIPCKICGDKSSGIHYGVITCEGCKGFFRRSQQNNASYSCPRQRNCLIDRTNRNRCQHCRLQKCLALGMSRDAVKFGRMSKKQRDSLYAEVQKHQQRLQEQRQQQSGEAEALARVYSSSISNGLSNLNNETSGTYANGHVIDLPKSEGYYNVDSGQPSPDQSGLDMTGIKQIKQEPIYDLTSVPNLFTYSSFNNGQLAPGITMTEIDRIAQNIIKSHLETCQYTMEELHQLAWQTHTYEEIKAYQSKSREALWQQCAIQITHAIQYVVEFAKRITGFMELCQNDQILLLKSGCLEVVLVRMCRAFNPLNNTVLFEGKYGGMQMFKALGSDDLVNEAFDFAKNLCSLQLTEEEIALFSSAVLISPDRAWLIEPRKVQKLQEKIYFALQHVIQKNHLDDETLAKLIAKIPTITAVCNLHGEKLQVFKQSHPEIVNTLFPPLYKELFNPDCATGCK
How it was run: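 HepG2 cells transiently transfected with GAL4-UAS reporter units expressing chimeric NR-Gal4 protein; reporter mRNA measured 24 h after dosing by RT-PCR, 6-FAM labelling and capillary electrophoresis. Gain-of-signal fitted relative to DMSO baseline.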

[18] = molecular target: human Retinoid X Receptor beta (RXRb), RXRB (gene 6257) (UniProt P28702); test: ATG_RXRb_TRANS: Attagene TRANS-FACTORIAL HepG2 Assay for human Retinoid X Receptor beta (RXRb) (AID 2283013)
Sequence of human Retinoid X Receptor beta (RXRb), RXRB (gene 6257) (P28702 whole entry, looked up, the tested form may be a part): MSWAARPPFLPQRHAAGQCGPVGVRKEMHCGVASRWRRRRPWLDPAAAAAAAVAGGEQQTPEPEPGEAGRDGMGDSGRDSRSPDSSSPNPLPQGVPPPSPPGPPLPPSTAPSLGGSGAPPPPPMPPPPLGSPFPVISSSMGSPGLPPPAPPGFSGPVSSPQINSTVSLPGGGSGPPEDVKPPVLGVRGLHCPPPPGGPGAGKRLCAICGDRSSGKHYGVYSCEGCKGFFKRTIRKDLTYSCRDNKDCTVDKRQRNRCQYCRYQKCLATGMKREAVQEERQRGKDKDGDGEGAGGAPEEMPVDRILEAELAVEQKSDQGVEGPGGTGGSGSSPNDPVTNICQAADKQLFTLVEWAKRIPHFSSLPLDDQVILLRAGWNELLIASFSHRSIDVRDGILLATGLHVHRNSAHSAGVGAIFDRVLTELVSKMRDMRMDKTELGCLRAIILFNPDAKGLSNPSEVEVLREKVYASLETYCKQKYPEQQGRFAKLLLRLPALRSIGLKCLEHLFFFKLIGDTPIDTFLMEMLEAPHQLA
How it was run: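 HepG2 cells were transiently transfected with multiplexed GAL4-UAS reporters and a chimeric RXRb-Gal4 construct, then exposed for 24 h. Reporter mRNA was quantified by RT-PCR, FAM labeling, HpaI digestion and capillary electrophoresis; gain of signal was scored against DMSO.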

[19] = molecular target: human Peroxisome Proliferator-activated Receptor delta (PPARd), PPARD (gene 5467) (UniProt Q03181); test: ATG_PPARd_TRANS: Attagene TRANS-FACTORIAL HepG2 Assay for human Peroxisome Proliferator-activated Receptor delta (PPARd) (AID 2283002)
How it was run: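 Fluorescence from capillary electrophoresis of labelled RT-PCR reporter fragments gives the signal; DMSO sets baseline. Cells: HepG2 transiently carrying GAL4-UAS reporter units plus chimeric nuclear receptor-Gal4 proteins, exposed to chemicals for 24 h.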

Structure (SMILES): CC(CN=Cc1ccccc1O)N=Cc1ccccc1O (centres undefined)
- outcome [1]: inactive
- outcome [2]: inactive
- outcome [3]: inactive
- AC50 [4]: 72.2 µM (active)
- outcome [5]: inactive
- outcome [6]: inactive
- outcome [7]: inactive
- outcome [8]: inactive
- outcome [9]: inactive
- outcome [10]: inactive
- AC50 [11]: 0.16 µM (active)
- outcome [11]: inactive

Structure (SMILES): OCC#CCO
- outcome [1]: inactive
- outcome [3]: inactive
- outcome [12]: inactive
- outcome [4]: inactive
- outcome [13]: inactive

Structure (SMILES): OCCc1ccccc1
- outcome [1]: inactive
- outcome [3]: inactive
- outcome [12]: inactive
- outcome [14]: inactive
- outcome [13]: inactive
- outcome [15]: inactive
- outcome [5]: inactive

Structure (SMILES): O=C(O)CNc1ccccc1
- outcome [1]: inactive
- outcome [3]: inactive
- outcome [12]: inactive
- outcome [4]: inactive
- AC50 [14]: 27.3 µM (active)
- outcome [16]: inactive
- outcome [17]: inactive
- outcome [15]: inactive
- outcome [18]: inactive
- outcome [5]: inactive

Structure (SMILES): C=C(C)C(=O)OCCOCCOCCOC(=O)C(=C)C
- outcome [1]: inactive
- outcome [2]: inactive
- outcome [4]: inactive
- outcome [14]: inactive
- outcome [6]: inactive
- outcome [7]: inactive
- outcome [8]: inactive
- outcome [9]: inactive
- outcome [10]: inactive
- outcome [11]: inactive

Structure (SMILES): C=CC(C)(O)CCC=C(C)C (centres undefined)
- outcome [1]: inactive
- outcome [2]: inactive
- outcome [3]: inactive
- outcome [4]: inactive
- outcome [14]: inactive
- outcome [17]: inactive
- outcome [15]: inactive
- outcome [18]: inactive
- outcome [6]: inactive
- outcome [7]: inactive
- outcome [8]: inactive
- outcome [9]: inactive
- outcome [10]: inactive
- outcome [11]: inactive

Structure (SMILES): CCCCCCCCCCCCCCN(CCO)CCO
- outcome [1]: inactive
- outcome [3]: inactive
- outcome [12]: inactive
- outcome [14]: inactive
- outcome [16]: inactive
- outcome [15]: inactive
- outcome [5]: inactive

Structure (SMILES): Cc1ccc(S(N)(=O)=O)cc1
- outcome [1]: inactive
- outcome [3]: inactive
- outcome [12]: inactive
- outcome [14]: inactive
- outcome [16]: inactive
- outcome [5]: inactive

Structure (SMILES): CCC1CCCCC1
- outcome [1]: inactive
- outcome [3]: inactive
- outcome [12]: inactive
- outcome [4]: inactive
- outcome [16]: inactive
- outcome [17]: inactive
- outcome [5]: inactive

Structure (SMILES): CCCCCCCCc1ccc(S(=O)(=O)O)cc1
- outcome [1]: inactive
- outcome [3]: inactive
- outcome [12]: inactive
- AC50 [4]: 23.6 µM (active)
- outcome [14]: inactive
- outcome [16]: inactive
- outcome [17]: inactive
- outcome [15]: inactive
- outcome [18]: inactive

Structure (SMILES): CN1C(=O)c2ccccc2C1=O
- outcome [1]: inactive
- outcome [19]: inactive
- outcome [16]: inactive
- outcome [13]: inactive

Structure (SMILES): Cc1cc(S(=O)(=O)O)ccc1N=Nc1c(O)ccc2ccccc12
- outcome [1]: inactive
- outcome [3]: inactive
- outcome [12]: inactive
- outcome [4]: inactive
- outcome [14]: inactive
- outcome [16]: inactive
- outcome [17]: inactive
- outcome [5]: inactive

Structure (SMILES): CC/C=C\CC/C=C/CO
- outcome [1]: inactive
- outcome [19]: inactive
- AC50 [4]: 52.9 µM (active)
- outcome [18]: inactive
- outcome [5]: inactive
